# Assay outcomes: PubChem BioAssay, National Center for Advancing Translational Sciences (NCATS)
# A selection: hits, their analogues and other compounds. The true share with any hit is near 7.4%.
# ELG1 genotox = qHTS screen for small molecules that induce genotoxicity in human embryonic kidney (HEK293T) cells expressing luciferase-tagged ELG1; HEK293T ELG1-luciferase reporter, luminescence, 16 h; Potency, µM (series often up to 46 µM), inactives show top-dose activity change, positive = activation, usual class: activators; actives 1.3% (n = 330,000); also: % of control where 0% means no effect; nearly all actives have a fitted effect of over 60% in size
#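 Screening used a luciferase reporter fused to human ELG1 in HEK293T cells. Luminescence was read on a CCD plate imager after 16 hr exposure and 30 min ONE-Glo incubation.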
# SMN2 splice up = qHTS Assay for Enhancers of SMN2 Splice Variant Expression; HEK293 SMN2-luciferase splicing reporter, luminescence, 30-36 h; actives 2.8% (n = 210,000); AID 1458, 2008; Potency, µM (doses to about 46.1 µM), without a hit: at the top dose activity change, positive = activation, usual class: activators; also: % of control where 0% means no effect; nearly all actives have a fitted effect of over 55% in size
#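 HEK293 cells carry an SMN2 minigene-luciferase reporter in which exon 7 inclusion puts luciferase in frame. Cells were seeded at 2000 cells/well, attached for 10-12 hours, then exposed to compounds for 30-36 hours at 37C before ONE-Glo luminescence.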
# NPC1 promoter act = qHTS Assay for NPC1 Promoter Activators | Huh7 NPC1 promoter luciferase reporter, 24 h | Potency, µM (series often up to 9.22 µM), for inactives: at the top dose activation, usual class: activators | actives 2.4% (n = 320,000) | AID 485313, 2010; also: % of control where 0% means no effect; nearly all actives have a fitted effect of over 60% in size
#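 Stable NPC1-promoter luciferase Huh7 line; cpd (DMSO) 24 h, 37 °C, 5% CO2; Amplite luciferase reagent 10 min RT; luminescence readout. qHTS format.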
# Rab9 prom act = qHTS Assay for Rab9 Promoter Activators | Huh7 Rab9 promoter-luciferase reporter, luminescence, 24 h | Potency, µM (series often up to 9.22 µM), inactives show top-dose activation, negative = inhibition, most hits filed as activators | actives 2.8% (n = 320,000) | AID 485297, 2010; also: % of control where 0% means no effect; nearly all actives have a fitted effect of over 60% in size
#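 Cells were plated at 1500 per well in reduced-serum medium with 10% FBS and left 2 h. Compound in DMSO was then added for 24 h at 37 °C. Reporter signal was read by luminescence after 10 min with luciferase detection reagent.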
# p53 reactivation = qHTS assay for re-activators of p53 using a Luc reporter; H1299 p53-A138V BP100-luciferase reporter, luminescence, 24 h; Potency, µM (top dose mostly 92.2 µM), without a hit: top-dose activity change, positive = activation, usual class: activators; actives 0.063% (n = 320,000); also: % of control where 0% means no effect; nearly all actives have a fitted effect of over 45% in size
#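 H1299 (p53-null), stable ts p53-A138V + BP100-Luc; 1000 cells/well, Opti-MEM/10% FBS; cpd 4 pt, 1:5; 24 h, 37 deg C, 5% CO2; detection reagent 10 min RT; luminescence.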
# FLuc modulator = qHTS profiling assay for firefly luciferase inhibitor/activator using purifed enzyme and Km concentrations of substrates (counterscreen for miR-21 project) | Luciferin 4-monooxygenase (Photinus pyralis), P08659 | purified FLuc, Km substrates, luminescence inhibition | Potency, µM (series often up to 57.5 µM), without a hit: at the top dose activity change, negative = inhibition, most hits filed as inhibitors | actives 6.9% (n = 360,000);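 also: plate controls were vehicle for no effect and reference inhibitor for full effect; nearly all actives have a fitted effect of over 55% in size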
# Target sequence (P08659 whole entry, looked up): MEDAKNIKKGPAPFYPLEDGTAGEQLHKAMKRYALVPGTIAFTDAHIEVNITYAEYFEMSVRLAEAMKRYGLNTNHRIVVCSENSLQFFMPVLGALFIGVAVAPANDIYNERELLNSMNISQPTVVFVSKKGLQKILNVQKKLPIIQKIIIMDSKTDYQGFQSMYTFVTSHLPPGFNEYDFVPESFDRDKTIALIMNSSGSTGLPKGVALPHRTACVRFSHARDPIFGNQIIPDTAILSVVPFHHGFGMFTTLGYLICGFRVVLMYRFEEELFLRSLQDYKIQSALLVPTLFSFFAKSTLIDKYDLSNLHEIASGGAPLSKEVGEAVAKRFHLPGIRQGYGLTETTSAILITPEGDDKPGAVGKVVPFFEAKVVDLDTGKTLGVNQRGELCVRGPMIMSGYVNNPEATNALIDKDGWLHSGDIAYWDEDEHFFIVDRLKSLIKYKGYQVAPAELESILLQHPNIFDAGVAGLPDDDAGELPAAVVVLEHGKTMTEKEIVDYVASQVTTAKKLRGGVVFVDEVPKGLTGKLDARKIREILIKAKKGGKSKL
#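 Purified P. pyralis luciferase (10nM final) with 10uM D-luciferin and 10uM ATP (Km levels) in 50mM Tris acetate pH 7.5, 10mM Mg acetate, 0.01% Tween-20, 0.05% BSA; qHTS 6-point titration, ~60 µM downward; luminescence read.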
# Active calls of the source: *; ? = inconclusive; / = no result shown; [ ] = dose if it differs, or a comment. Calls follow the shape of the dose curve; as a rule, active = well fitted curve in the direction sought with a large enough effect; inconclusive = small, poorly fitted or top-dose-only effect, or another doubt; inactive = no such curve, though single readings can be large; an effect the other way counts as inactive or inconclusive. Potency is read from the fitted curve at half-maximal effect.
SMILES,ELG1 genotox,SMN2 splice up,NPC1 promoter act,Rab9 prom act,p53 reactivation,FLuc modulator
COc1cccc(/C=N\NC(=O)c2ccc(Cn3cc(Br)c([N+](=O)[O-])n3)o2)c1O,11.7%,/,-33.3%,-50.9%,?,10.7µM*
CCCCSCCCNC(=O)c1cn(C)c2ccc(S(=O)(=O)N3CCCCCC3)cc2c1=O,/,9.1%,/,/,/,-1.6%
COc1cc(OC)cc(-c2cc3cc4c(cc3cn2)OCO4)c1,4.11µM*,/,/,/,?,/
COc1cccc(CNC(=O)c2cccc(NC(=O)C3=C(C)OCCS3)c2)c1,-5.7%,/,-1.6%,6.2%,/,?
COCCn1c(SCC(=O)c2c[nH]c3ccccc23)nc2cc(C(=O)NCC(C)C)ccc2c1=O,/,/,/,/,/,-2.7%
NC(=O)c1cc(-c2ccccc2)nc2ccc(Br)cc12,6.3%,/,1.6%,1.7%,-3.3%,5.2%
Cc1ccc(NC(=O)NC2CCCCCCC2)cc1,?,/,1.26µM*,2.24µM*,25.5%,7.57µM*
Cc1cc(C)cc(NC(=O)Cn2c(=O)n(-c3ccc(C)c(C)c3)c(=O)c3oc4ccccc4c32)c1,/,/,/,/,/,-9.6%
O=C(O)COn1c(-c2ccc(Cl)cc2)nc2ccc(Cl)cc21,?,16.0%,2.3%,7.1%,3.4%,9.53µM*
COc1cccc(-c2cc(C(=O)Nc3ccccc3SC)no2)c1,?,16.4%,?,?,?,7.57µM*
Cc1ccc(-c2noc(C3CCCN(C(=O)c4ccccc4)C3)n2)o1 (centres undefined),9.2µM*,?,?,?,?,19µM*
O=C(O)c1ccccc1Nc1ccccc1C(=O)O,4.4%,-4.0%,6.3%,9.0%,-3.9%,-0.5%
COCCN(C(=O)COC(=O)c1sccc1C)c1c(N)n(Cc2ccccc2)c(=O)[nH]c1=O,-4.1%,/,0.9%,-3.4%,-0.7%,0.6%
COC(=O)c1ccc(OC(=O)c2ccco2)cc1,2.2%,1.0%,9.9%,-1.5%,-0.5%,?
O=C(O)c1cc(S(=O)(=O)Nc2ccc3c(c2)OCCO3)c(Cl)cc1Cl,9.2µM*,-12.4%,2.3%,3.7%,15.6%,?
Cc1c(NC(=O)c2ccco2)cccc1-c1nc2cccnc2s1,-14.7%,-11.2%,6.1%,-2.4%,-3.2%,23.9µM*
C#CC(CC)(CC)NC(=O)c1cc(S(=O)(=O)N2CCCCC2)ccc1N1CCOCC1,2.1%,/,-0.8%,-0.8%,2.8%,-2.0%
CCCOc1ccc(CN(C(=O)Cc2coc3ccc(CC)cc23)C2CCS(=O)(=O)C2)cc1 (centres undefined),/,-14.8%,/,/,/,3.3%
COc1cccc(CSCC(=O)O)c1,/,-5.8%[9.22 µM],/,/,/,/
O=c1cc(-c2ccccc2F)[nH]c2cc3c(cc12)OCO3,/,/,?,-5.0%[46.1 µM],/,/
CC(C)(C)c1ccc(OCC(=O)N2CCN(c3ccccn3)CC2)cc1,-3.0%,/,6.1%,-0.9%,0.8%,12µM*
COc1ccc(C(=O)Nc2ccc(OCc3cc(=O)n4ccsc4n3)cc2)cc1OC,/,5.5%,/,/,/,-1.4%
NC1=NC(=O)/C(=C/c2cccs2)S1,2.5%,33.6%,-8.9%,/,4.8%,?
COC(=O)CSc1nnc(-c2ccc(OC)cc2OC)o1,5.6%,-0.8%,3.3%,-0.6%,-9.2%,21.3µM*
Cc1onc(-c2c(F)cccc2Cl)c1C(=O)Nc1ccc(Cl)c(S(=O)(=O)N(C)C)c1,-11.4%,/,-5.0%,-13.0%,-11.8%,/
SMILES,ELG1 genotox,SMN2 splice up,NPC1 promoter act,Rab9 prom act,p53 reactivation,FLuc modulator
Cc1nn(C)c(C)c1CCC(=O)N1CCCC(N2CCN(c3ccc(F)cc3)CC2)C1 (centres undefined),-1.4%,/,-1.0%,13.7%,2.7%,-0.7%
O=C(CSc1ccc2nc(-c3ccccc3)cn2n1)Nc1ccccc1C(F)(F)F,/,/,/,/,/,-11.1%
Cc1ccc(C(=O)NNC(=O)CCC(=O)NCc2ccccc2)cc1Br,0.4%,/,0.2%,0.2%,3.8%,-1.8%
Nc1ncnc2nc(-c3ccc(C[P+](c4ccccc4)(c4ccccc4)c4ccccc4)cc3)[nH]c12,/,-18.4%[9.22 µM],/,/,/,/
Cn1c(N)c(C(=O)COC(=O)c2cc(-c3ccco3)nc3ccccc23)c(=O)n(C)c1=O,-6.9%,-22.8%,0.5%,-3.4%,-13.5%,?
Cc1ccc(-n2c(C)cc(C(=O)NS(=O)(=O)c3ccc(C)cc3)c2C)cc1,1.4%,19.9%,-0.4%,-5.3%,11.1%,1.8%
COc1ccc(-c2csc(=Nc3ccccc3)n2CCO)cc1,?,-71.4%,21.4%,-4.8%,15.4%,16.9µM*
Cc1ccc(-n2ccnc(NCCc3ccc(S(N)(=O)=O)cc3)c2=O)cc1C,/,/,/,/,/,-10.6%
CCCOc1ccc(CNC(=O)c2cc3oc4ccccc4c3n2C)cc1,/,?,/,/,/,3.0%
Cn1c(C(=O)NCc2cccs2)cc2oc3ccccc3c21,-2.3%,4.47µM*,1.4%,?,2.5%,13.5µM*
CC1CCc2c(sc(/N=C/c3cccnc3)c2C(N)=O)C1 (centres undefined),17.3%,/,8.1%,2.2%,3.2%,23.9µM*
CNc1ccc(/C=C/C(=O)c2ccc3c(c2)OCCO3)cc1[N+](=O)[O-],?,-8.0%,1.8%,-7.4%,?,6.01µM*
COC(=O)c1cc2oc3ccccc3c2n1Cc1cc(C)ccc1C,/,0.5%,/,/,/,-5.2%
Cc1noc(C(=O)Nc2ccc3c(c2)OCO3)c1Cl,?,?,?,3.98µM*,?,19µM*
CSc1ccc(S(=O)(=O)NCC(=O)OCC(=O)N2CCCC2=O)cc1[N+](=O)[O-],-0.2%,/,1.4%,-1.6%,-14.3%,-0.5%
Cc1c(C(=O)OCC(C)(C)CN(C)C)oc2ccccc12,?,7.5%,4.5%,-1.2%,?,19µM*
CCOC(=O)Cc1csc(NC(=O)c2cc(C)c(C)s2)n1,0.4%,/,?,23.3%,23.3%,8.49µM*
Cc1c(CCC(=O)N2CCC(C(=O)O)(c3ccccc3)CC2)c(=O)oc2cc3oc4c(c3cc12)CCCC4,8.8%,/,12.1%,4.2%,/,13.5µM*
COc1cc(/C=N/NC(=O)c2ccc(CSc3nncn3C)cc2)cc(OC)c1O,-0.7%,17.4%,2.2%,-1.0%,1.1%,?
Cc1ccccc1OC(=O)CSc1nnc(-c2cccs2)o1,/,/,/,/,/,4.7%
O=C(c1cc2c(=O)n3ccccc3nc2s1)N1CCOCC1,4.11µM*,11.2µM*,2.82µM*,3.16µM*,?,19µM*
Oc1cccc(Nc2cc(-c3ccccc3)ncn2)c1,/,/,/,/,/,16.9µM*
COc1cc(/C=N/OCC(=O)NC23CC4CC(CC(C4)C2)C3)ccc1OCc1ccccc1,11.1%,/,10.8%,16.4%,?,15.1µM*
CN(C)/C=C1\C(=O)N(c2ccc([N+](=O)[O-])cc2)N=C1c1ccccc1,9.2µM*,?,?,5.62µM*,?,?
O=C(Nc1cc(Cl)ccc1O)c1cc(-c2ccco2)on1,20.6µM*,/,23.5%,18.1%,?,?
